# MCF10A rereplic: A quantitative high throughput screen for small molecules that induce DNA re-replication in MCF 10a normal breast cells. hit rate 2.9% among 350,000. MCF 10A DNA re-replication, Hoechst nuclear intensity, 48 h. Potency, µM (titrated, usually from 46.1 µM), for inactives: top-dose activity, positive = re-replication, usual class: activators; note: potency is the fitted concentration of half-maximal effect; % of control where 0% means no effect; nearly all actives have a fitted effect of over 50% in size
# Giardia kill: Small Molecules that selectively kill Giardia lamblia: qHTS. Giardia lamblia trophozoite viability. activity change, % at 7.66 µM, hits read low. hit rate 0.15% among 340,000. AID 540267, 2011; in the data active = activity change below about -80%; inconclusive = between about -30% and that limit;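 note: parasites exposed to compound for two days anaerobically before the ATP read; % is set by controls: 0 for no effect and ±100 for the full control effect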
#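 Luminescent ATP signal served as the viability read-out, measured 15-30 min after adding ATP detection reagent to trophozoites that had been incubated with compounds for 48 hrs at 37 deg C anaerobically at 100 cells/well.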
# BCR signal inh: qHTS Assay to Find Inhibitors of Chronic Active B-Cell Receptor Signaling. ABC-DLBCL IkBa-CBG/CBR reporter, luminescence ratio, 4 h. Potency, µM (doses to about 46.1 µM), for inactives: at the highest dose activity change, negative = inhibition, hits mostly inhibitors. hit rate 0.05% among 340,000. AID 493014, 2011; active = well fitted inhibition curve with a large enough effect in the signal ratio, with a control signal flat, not every such curve was filed as active; inconclusive = small, poorly fitted or top-dose-only effect, or effect the other way, or a change in a side signal; the % refers to the signal ratio;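 note: potency is the fitted concentration of half-maximal effect; plate controls were basal doxycycline-induced cells for no effect and cells given 10 µM MG132 for full effect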
#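 Compounds up to 46 uM were incubated four hours with TMD8 cells whose green CBG68 luciferase is fused to IkappaBalpha; red CBR luminescence normalised the signal, and concentration-effect curves were fitted to fusion, red and ratio data.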
# RORg inh: qHTS for inhibitors of ROR gamma transcriptional activity | Drosophila S2 Gal4-RORgamma UAS-luciferase reporter, 20 h | Potency, µM (doses to about 53.6 µM), for inactives: top-dose activity change, negative = inhibition, usual class: inhibitors | hit rate 5.4% among 310,000 | AID 2551, 2010; note: potency is the fitted concentration of half-maximal effect; % is set by controls: 0 for no effect and ±100 for the full control effect; nearly all actives have a fitted effect of over 60% in size
# Target sequence (P51450 whole entry, looked up, the tested form may be a part): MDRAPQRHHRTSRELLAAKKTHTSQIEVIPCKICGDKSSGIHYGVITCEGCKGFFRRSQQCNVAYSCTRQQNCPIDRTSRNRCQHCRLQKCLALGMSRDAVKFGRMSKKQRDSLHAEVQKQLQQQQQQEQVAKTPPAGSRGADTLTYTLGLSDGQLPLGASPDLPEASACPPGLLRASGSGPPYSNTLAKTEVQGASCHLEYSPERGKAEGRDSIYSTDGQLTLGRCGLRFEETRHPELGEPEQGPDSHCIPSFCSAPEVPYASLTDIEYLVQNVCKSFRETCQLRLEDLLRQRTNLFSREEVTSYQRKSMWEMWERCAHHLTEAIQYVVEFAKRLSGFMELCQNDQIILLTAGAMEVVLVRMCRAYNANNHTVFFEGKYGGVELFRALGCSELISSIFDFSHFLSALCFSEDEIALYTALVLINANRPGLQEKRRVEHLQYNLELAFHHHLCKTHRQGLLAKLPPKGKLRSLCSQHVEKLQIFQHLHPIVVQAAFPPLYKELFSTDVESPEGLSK
#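 Drosophila Schneider cells stably carrying a metallothionein-driven Gal4 DBD–ROR gamma fusion and a UAS-Photinus luciferase reporter were exposed to compound for 1 hr, then induced with copper sulfate (700 uM final) for 20 hr at ambient temperature before luminescence reading.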
# SW480 rerep: A quantitative high throughput screen for small molecules that induce DNA re-replication in SW480 colon adenocarcinoma cells. SW480 DNA re-replication, Hoechst DNA content imaging, 48 h. Potency, µM (highest dose often 46.1 µM), without a hit: at the top dose re-replication activation, actives largely listed as activators. hit rate 1.8% among 340,000; note: potency is the fitted concentration of half-maximal effect; % of control where 0% means no effect; nearly all actives have a fitted effect of over 55% in size
#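 Image-based DNA-content assay: after two days of treatment, nuclei were labelled with the DNA dye Hoechst and imaged, and hits were compounds raising the count of nuclei showing high fluorescence intensity.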
# VP16 counter: VP16 counterscreen qHTS for inhibitors of ROR gamma transcriptional activity; Drosophila S2 Gal4-VP16 UAS-luciferase, luminescence, 20 h; Potency, µM (doses to about 53.6 µM), for inactives: at the top dose activity, negative = inhibition, actives largely listed as inhibitors; hit rate 3.5% among 310,000; AID 2546, 2010;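 note: Gal4-VP16 expression switched on by copper sulfate through the metallothionein promoter; potency is the fitted concentration of half-maximal effect; % is set by controls: 0 for no effect and ±100 for the full control effect; nearly all actives have a fitted effect of over 50% in size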
# * = called active by the depositor; ? = inconclusive; / = no result given; [ ] = remark or other dose. This is a sample that favours compounds with a hit; in the whole collection about 8.3% have one here. Unless noted, calls come from the whole dose curve; as a rule, active = well fitted curve in the direction sought with a large enough effect; inconclusive = small, poorly fitted or top-dose-only effect, or another doubt; inactive = no such curve, though single readings can be large; an effect the other way counts as inactive or inconclusive.
SMILES,MCF10A rereplic,Giardia kill,BCR signal inh,RORg inh,SW480 rerep,VP16 counter
O=c1[nH]c(-c2ccccn2)nc2sc(-c3ccccc3)cc12,1.3µM*,-3,?,0.32µM*,6.5µM*,1.4µM*
O=C(CSc1nc(=O)[nH]c2c1CCCC2)NCc1ccc(Cl)cc1,/,/,2%,/,/,/
O=C(CCc1ccccc1)Nc1ccc(S(=O)(=O)NC2=NCCCCC2)cc1,-9%,-3,-5%,/,5%,/
CCOc1ccc2nc(SCC(=O)NC(=O)C(C)C)sc2c1,-2%,26,?,-4%,4%,5%
Cc1ccc(NC(=S)NC(=O)C2CC2)cc1Cl,-1%,21,?,3.2µM*,?,5µM*
Clc1ccc2nncn2n1,1%,1,-1%,-13%,?,1%
NC(=O)CSC1=N/C(=C\c2ccco2)C(=O)N1c1ccc(OC(F)F)cc1,0%,-4,-9%,?,0%,?
S=c1nc(C2CCCCC2)[nH]c2ccccc12,4%,7,8%,0.63µM*,-3%,8.9µM*
CCOC(=O)C1=C(C)N(C)C(=S)NC1c1c(OCC)ccc2ccccc12 (stereo not drawn),-1%,-25,1%,2.8µM*,-3%,18µM*
Cc1ccc(-c2csc3nc[nH]c(=O)c23)cc1,0%,-1,-11%,16%,-57%,-13%
CN1CCN(c2ccc(C(=O)c3cn(-c4ccc(F)c(Cl)c4)nn3)cc2)CC1,?,-20,11%,5%,5%,-12%
COc1ccc(S(=O)(=O)N2c3cc(Cl)ccc3Oc3nc4ccccc4nc32)cc1,1µM*,4,-12%,0%,2.1µM*,8%
CCNC(=S)NNC(=O)CSc1nc2ccccc2n1C,1%,7,?,0.22µM*,-3%[9.22 µM],0.71µM*
N#Cc1nc(-c2ccc(OCc3ccccc3Cl)cc2)oc1N1CCCCCC1,/,-13,/,/,/,/
Cc1cc(NC(=O)c2ccc3c(c2)C(=O)N(c2cccc(C)c2C)C3=O)no1,0%,-8,-3%,?,0%,18µM*
Cc1ccc2cc3c(NC(=O)c4ccco4)nn(CC(C)C)c3nc2c1,?,3,3%,-31%,9.2µM*,-28%
O=S(=O)(c1ccc2c(Cl)cccc2c1)N1CCN(c2nc(-c3cccs3)nc3ccccc23)CC1,/,-7,/,/,/,/
COc1cccc(C(c2cccc(OC)c2)c2ccccc2C(=O)O)c1,10%,-15,/,/,-1%,/
COc1ccc(OC)c(N=c2ssnc2Cl)c1,?,0,5%,18µM*,?,?
CCC(Sc1nc2ccccc2c(=O)n1CCc1ccc(OC)c(OC)c1)C(=O)N(CC)CC (stereo not drawn),/,/,21%,/,/,/
CCc1ccc2c(CN(CC)Cc3nc4ccccc4c(=O)[nH]3)cc(=O)oc2c1,0%,-6,?,8.9µM*,-2%,?
COc1ccc(-c2ccc(=O)n(CC(=O)Nc3ccc4c(c3)OCCO4)n2)cc1,-1%,4,?,11µM*,-2%,?
COCCCNC(=O)/C(C#N)=C/c1c(N2CCN(C)CC2)nc2ccccn2c1=O,21µM*,5,2%,-7%,?,3%
Cc1ccccc1NCc1ccc(O)c2ncccc12,?,8,-11%,11µM*,3%,11µM*
Cc1cc(O)c(C(C)(C)C)cc1Sc1cc(C(C)(C)C)c(O)cc1C,/,/,/,10µM*,/,?
SMILES,MCF10A rereplic,Giardia kill,BCR signal inh,RORg inh,SW480 rerep,VP16 counter
COc1cccc2[nH]c(=O)c(-c3ccccc3)cc12,7%,-3,?,3%,-20%,5%
CNC(=S)NNC(=O)c1ccccc1Cl,-4%,-10,-1%,?,-4%,-3%
CC(C)(C)OC(=O)N1CCCC(C(=O)Nc2ccc(C(=O)N3CCCCC3)cc2)C1 (stereo not drawn),25%,2,2%,/,4%,/
Cc1ccc(C)c(NC(=O)CN(C)C(=O)CSCc2c(C)noc2C)c1,1%,-7,7%,/,0%,/
O=S(=O)(NCC(c1ccco1)N1CCc2ccccc2C1)c1ccc(Br)cc1 (stereo not drawn),4.1µM*,-17,16%,/,-461%,/
C#CCCCO/N=C1/C[C@@H](O)[C@@H](O)[C@@H]2[C@@H]3C(=O)N(Cc4ccccc4)C(=O)[C@H]3CC[C@@H]12,/,/,/,-9%[10 µM],/,-3%[10 µM]
O=C(Nc1cc(C(F)(F)F)ccc1Cl)c1cccnc1,-4%,-17,?,8%,-5%,12%
Cc1ccc(C(=O)/C=C/c2cn(CN3CCN(C)CC3)c3ccccc23)cc1,18µM*,-9,?,-31%,18µM*,?
OC(CNCc1ccccc1F)COc1cccc2ccccc12 (stereo not drawn),?,6,-8%,-8%,21µM*,-3%
O=C1NN(c2ccc(F)cc2)C(=O)/C1=C\C=C\c1ccco1,?,-8,3%,1.1µM*,?,?
COc1ccc(-c2cc3nc(C)cc(-c4ccc(OC)cc4)n3n2)cc1,12µM*,19,?,8%,?,1%
CS(=O)c1ccccc1-c1nc(-c2ccc([N+](=O)[O-])cc2)no1 (stereo not drawn),3%,33,/,/,-6%,/
COc1cccc(C2CNC3(CCCC(C)C3)c3[nH]c4ccccc4c32)c1OC (stereo not drawn),18µM*,18,?,-21%,95%,7%
COc1cc(C(=O)NC(=S)Nc2ccc([N+](=O)[O-])cc2C)cc(OC)c1OC,2%,6,-1%,?,17%,?
CC/C(Cc1ccccc1)=N\NC(=O)c1cc([N+](=O)[O-])cc([N+](=O)[O-])c1,-6%,-8,2%,7.9µM*,1%,-14%
Cc1cccc(NC(=S)NC(C)C(c2cccs2)N2CCN(C)CC2)c1C (stereo not drawn),3%,?,1%,?,?,-9%
FC(F)(F)c1nnc(-c2ccccc2)nc1N1CCCC1,-3%,-2,1%,-2%,-3%,6%
COc1ccc(-n2c(=S)[nH]c3cc(C(=O)Nc4ccc(F)cc4)ccc3c2=O)c(OC)c1,27%,5,?,10µM*,?,18µM*
Fc1ccc(Nc2nc3ccccc3s2)cc1,?,-10,2%,-25%,26%,-5%
